Several values for one entry are separate records, joined by “and”; a condition that tells them apart may be missing. Identical values can stand only once. Among all 5,500 compounds or so, about 2,000 (36%) were called active. Roughly 18% stayed inconclusive and do not appear here. Rule as the data show it: active = normalized growth mostly below about 0.91 (no sharp cut-off); inconclusive = no clear call, values can overlap the other calls; inactive = mostly above about 0.92. The list shows a part of the results. Some compounds were tested as several samples or in several runs, with calls that do not always agree.
Assay: chemical genetic growth profiling, strain panel (AID 1159580);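 also: tested at 20 µM; growth read once vehicle control cultures reached saturation at 30 °C; 1 = growth at the plate median or of vehicle wells; lower values mean less growth of the strain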
Conditions: growth OD
[1] = S. cerevisiae deletion strains, locus YAL013W, strain DEP1, stronger effect = lower value
[2] = S. cerevisiae deletion strains, locus YAL040C, strain CLN3, stronger effect = lower value
[3] = S. cerevisiae deletion strains, locus YCL061C, strain MRC1 (second series), stronger effect = lower value
[4] = S. cerevisiae deletion strains, locus YDR150W, strain NUM1, stronger effect = lower value
[5] = S. cerevisiae deletion strains, locus YDR363W, strain ESC2, stronger effect = lower value
[6] = S. cerevisiae deletion strains, locus YJR075W, strain HOC1, stronger effect = lower value
[7] = S. cerevisiae deletion strains, locus YMR263W, strain SAP30, stronger effect = lower value
[8] = S. cerevisiae deletion strains, locus YNL175C, strain NOP13, stronger effect = lower value
[9] = S. cerevisiae deletion strains, locus YNL197C, strain WHI3, stronger effect = lower value
[10] = S. cerevisiae deletion strains, locus YNL322C, strain KRE1, stronger effect = lower value

Measured: normalized growth

Cc1nc2sccn2c(=O)c1CCN1CCC(=C(c2ccccc2)c2ccc(F)cc2)CC1
inactive: [1] 0.965 | [2] 0.99 | [3] 0.993 | [4] 0.995 | [5] 0.985 | [6] 1.01 | [7] 0.992 | [8] 1.04 | [9] 1.05 | S. cerevisiae deletion strains, locus YNL224C, strain SQS1, stronger effect = lower value 1.02 | [10] 0.956 | S. cerevisiae deletion strains, locus YPL241C, strain CIN2, stronger effect = lower value 0.992

Cc1nc2sccn2c(=O)c1CCN1CCC(=C(c2ccc(F)cc2)c2ccc(F)cc2)CC1
0.65 (active) and 1.01 (inactive): [1]
0.354 (active) and 0.987 (inactive): S. cerevisiae deletion strains, locus YJL095W, strain BCK1, stronger effect = lower value
0.732 (active) and 0.816 (inactive): S. cerevisiae deletion strains, locus YNL153C, strain GIM3, stronger effect = lower value
0.206 (active) and 1.03 (inactive): S. cerevisiae deletion strains, locus YMR307W, strain GAS1, stronger effect = lower value
0.132 (active) and 0.945 (inactive): S. cerevisiae deletion strains, locus YGR229C, strain SMI1, stronger effect = lower value
0.637 (active) and 1.1 (inactive): S. cerevisiae deletion strains, locus YNL128W, strain TEP1, stronger effect = lower value
0.802 (active) and 0.999 (inactive): [4]
active: S. cerevisiae deletion strains, locus YBR021W, strain FUR4, stronger effect = lower value 0.338 | S. cerevisiae deletion strains, locus YCL029C, strain bik1, stronger effect = lower value 0.885 | S. cerevisiae deletion strains, locus YDL035C, strain GPR1, stronger effect = lower value 0.536 | S. cerevisiae deletion strains, locus YDL074C, strain BRE1, stronger effect = lower value 0.395 | S. cerevisiae deletion strains, locus YDL101C, strain DUN1, stronger effect = lower value 0.758 | S. cerevisiae deletion strains, locus YDL134C, strain PPH21, stronger effect = lower value 0.404 | S. cerevisiae deletion strains, locus YDL192W, strain arf1, stronger effect = lower value 0.844 | S. cerevisiae deletion strains, locus YDR162C, strain NBP2, stronger effect = lower value 0.0773 | S. cerevisiae deletion strains, locus YDR318W, strain mcm21, stronger effect = lower value 0.865 | S. cerevisiae deletion strains, locus YDR388W, stronger effect = lower value 0.222 | S. cerevisiae deletion strains, locus YDR502C, strain sam2, stronger effect = lower value 0.832 | S. cerevisiae deletion strains, locus YEL061C, strain CIN8, stronger effect = lower value 0.672 | S. cerevisiae deletion strains, locus YER002W, strain NOP16, stronger effect = lower value 1.21 [resistant] | S. cerevisiae deletion strains, locus YER155C, strain BEM2, stronger effect = lower value 0.897 | S. cerevisiae deletion strains, locus YER167W, strain BCK2, stronger effect = lower value 0.692 | S. cerevisiae deletion strains, locus YGL086W, strain mad1, stronger effect = lower value 0.808 | S. cerevisiae deletion strains, locus YGL248W, strain PDE1, stronger effect = lower value 0.511 | S. cerevisiae deletion strains, locus YGR078C, strain PAC10, stronger effect = lower value 0.695 | S. cerevisiae deletion strains, locus YGR135W, strain pre9, stronger effect = lower value 0.683 | S. cerevisiae deletion strains, locus YGR252W, strain gcn5, stronger effect = lower value 0.487 | S. cerevisiae deletion strains, locus YHR079C, strain IRE1 (second series), stronger effect = lower value 0.902 | S. cerevisiae deletion strains, locus YHR200W, strain rpn10, stronger effect = lower value 0.914 | S. cerevisiae deletion strains, locus YIL066C, strain RNR3, stronger effect = lower value 0.571 | S. cerevisiae deletion strains, locus YIL073C, strain SPO22, stronger effect = lower value 0.279 | S. cerevisiae deletion strains, locus YIR030C, strain dcg1, stronger effect = lower value 0.917 | S. cerevisiae deletion strains, locus YJL187C, strain SWE1 (second series), stronger effect = lower value 0.547 | S. cerevisiae deletion strains, locus YJR043C, strain POL32, stronger effect = lower value 0.69 | S. cerevisiae deletion strains, locus YKL190W, strain CNB1, stronger effect = lower value 0.604 | S. cerevisiae deletion strains, locus YKR001C, strain vps1, stronger effect = lower value 0.139 | S. cerevisiae deletion strains, locus YLR039C, strain RIC1, stronger effect = lower value 0.303 | S. cerevisiae deletion strains, locus YLR058C, strain SHM2, stronger effect = lower value 0.613 | S. cerevisiae deletion strains, locus YLR262C, strain YPT6, stronger effect = lower value 0.289 | S. cerevisiae deletion strains, locus YLR268W, strain sec22, stronger effect = lower value 0.624 | S. cerevisiae deletion strains, locus YLR330W, strain CHS5, stronger effect = lower value 0.833 | S. cerevisiae deletion strains, locus YLR342W, strain FKS1 (second series), stronger effect = lower value 0.56 | S. cerevisiae deletion strains, locus YLR418C, strain cdc73, stronger effect = lower value 0.451 | S. cerevisiae deletion strains, locus YML016C, strain PPZ1, stronger effect = lower value 0.65 | S. cerevisiae deletion strains, locus YML032C, strain rad52, stronger effect = lower value 0.825 | S. cerevisiae deletion strains, locus YMR223W, strain ubp8, stronger effect = lower value 0.816 | S. cerevisiae deletion strains, locus YNL067W, strain RPL9B, stronger effect = lower value 0.72 | [8] 1.28 [resistant] | [9] 1.19 [resistant] | S. cerevisiae deletion strains, locus YNL233W, strain BNI4, stronger effect = lower value 0.573 | S. cerevisiae deletion strains, locus YNL307C, strain MCK1, stronger effect = lower value 0.863 | [10] 0.67 | S. cerevisiae deletion strains, locus YNR052C, strain pop2, stronger effect = lower value 0.773 | S. cerevisiae deletion strains, locus YOL006C, strain TOP1, stronger effect = lower value 0.138 | S. cerevisiae deletion strains, locus YOR061W, strain CKA2, stronger effect = lower value 0.646 | S. cerevisiae deletion strains, locus YOR069W, strain VPS5, stronger effect = lower value 0.861 | S. cerevisiae deletion strains, locus YOR184W, strain ser1, stronger effect = lower value 0.729 | S. cerevisiae deletion strains, locus YPL055C, strain LGE1, stronger effect = lower value 0.268 | S. cerevisiae deletion strains, locus YPR163C, strain tif3, stronger effect = lower value 0.722 | S. cerevisiae deletion strains, locus YPR167C, strain met16, stronger effect = lower value 0.906 | S. cerevisiae deletion strains, strain wtn01, stronger effect = lower value 0.776 | S. cerevisiae strains, strain wild type, stronger effect = lower value 0.592
0.36 (active) and 0.998 (inactive): [6]
0.733 (active) and 1 (inactive): [7]
inactive: [2] 1 | S. cerevisiae deletion strains, locus YBR229C, strain ROT2, stronger effect = lower value 0.992 | [3] 1 | S. cerevisiae deletion strains, locus YDL185W, strain tfp1, stronger effect = lower value 1.01 | S. cerevisiae deletion strains, locus YDR101C, strain arx1, stronger effect = lower value 0.945 | [5] 1.01 | S. cerevisiae deletion strains, locus YER110C, stronger effect = lower value 1 | S. cerevisiae deletion strains, locus YGL078C, strain dbp3, stronger effect = lower value 1 | S. cerevisiae deletion strains, locus YHR079C, strain IRE1, stronger effect = lower value 0.959 | S. cerevisiae deletion strains, locus YHR094C, strain hxt1, stronger effect = lower value 1 | S. cerevisiae deletion strains, locus YIL125W, strain kgd1, stronger effect = lower value 1 | S. cerevisiae deletion strains, locus YJL134W, strain LCB3, stronger effect = lower value 1.01 | S. cerevisiae deletion strains, locus YJL168C, strain set2, stronger effect = lower value 0.998 | S. cerevisiae deletion strains, locus YJR066W, strain TOR1, stronger effect = lower value 0.965 | S. cerevisiae deletion strains, locus YKL009W, strain mrt4, stronger effect = lower value 0.967 | S. cerevisiae deletion strains, locus YKL068W, stronger effect = lower value 0.999 | S. cerevisiae deletion strains, locus YKL085W, strain MDH1 (second series), stronger effect = lower value 0.992 | S. cerevisiae deletion strains, locus YKL085W, strain MDH1, stronger effect = lower value 0.992 | S. cerevisiae deletion strains, locus YLR102C, strain apc9, stronger effect = lower value 0.999 | S. cerevisiae deletion strains, locus YLR113W, strain HOG1, stronger effect = lower value 0.979 | S. cerevisiae deletion strains, locus YLR371W, strain rom2, stronger effect = lower value 0.978 | S. cerevisiae deletion strains, locus YML124C, strain tub3, stronger effect = lower value 1 | S. cerevisiae deletion strains, locus YMR078C, strain ctf18, stronger effect = lower value 1 | S. cerevisiae deletion strains, locus YNL183C, strain NPR1, stronger effect = lower value 0.935 | S. cerevisiae deletion strains, locus YNL250W, strain rad50, stronger effect = lower value 0.988 | S. cerevisiae deletion strains, locus YNL271C, strain bni1, stronger effect = lower value 0.992 | S. cerevisiae deletion strains, locus YNL298W, strain CLA4, stronger effect = lower value 0.999 | S. cerevisiae deletion strains, locus YOL012C, strain htz1 0.498 | S. cerevisiae deletion strains, locus YOL147C, strain pex11, stronger effect = lower value 0.984 | S. cerevisiae deletion strains, locus YOR083W, strain WHI5 (second series), stronger effect = lower value 0.985 | S. cerevisiae deletion strains, locus YOR136W, strain idh2, stronger effect = lower value 0.94 | S. cerevisiae deletion strains, locus YOR144C, strain elg1, stronger effect = lower value 1.01 | S. cerevisiae deletion strains, locus YOR231W, strain MKK1, stronger effect = lower value 0.999 | S. cerevisiae deletion strains, locus YOR316C, strain cot1, stronger effect = lower value 0.996 | S. cerevisiae deletion strains, locus YPL256C, strain CLN2, stronger effect = lower value 0.962 | S. cerevisiae deletion strains, locus YPR119W, strain clb2, stronger effect = lower value 1.01 | S. cerevisiae deletion strains, locus YPR141C, strain kar3, stronger effect = lower value 0.997
0.65 (active) and 0.981 (inactive): S. cerevisiae deletion strains, locus YHR030C, strain SLT2, stronger effect = lower value

Source: PubChem BioAssay AID1159580 (chemical genetic matrix, 2015)
